Peg3 promoter = Peg3 promoter activity inhibition; inhibition, % at 20 µM; actives 1.7% (n = 360,000); HeLa PEG-Prom luciferase reporter, luminescence, overnight; AID 588405;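 active means inhibition of at least 50% at 20 µM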
KKLEB cytotox = CF airway cell cytotoxicity counter-screen; AID 602141; actives 0.36% (n = 360,000); KKLEB CF airway cells viability, ATPlite luminescence, overnight; stronger effect = lower value; cells stimulated with P. aeruginosa culture filtrate; activity change (cytotoxicity), % at 5 µM;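 active means corrected activity change at or below -50% at 5 µM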
MITF TRPM1 inh = inhibitors of MITF-driven TRPM1 promoter in melanoma cells; SK-MEL-5 TRPM1 promoter luciferase, 24 h; inhibition, % at 12.5 µM; actives 0.83% (n = 330,000);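 active means mean inhibition across replicates of 60% or more, whatever share of single replicates reaches that level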
HIF-2a inh = blocks HIF-2a reporter activity. inhibition, % at 18.8 µM. AID 624352. 786-0 RCC cells HIF-2a reporter, luciferase luminescence, overnight. actives 0.72% (n = 360,000);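 active means inhibition of the luminescence signal of 40% or more relative to plate controls, in a single-dose primary screen at 18.75 µM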
Shn3 3UTR inh = inhibitors of Schnurri-3 3'UTR reporter in osteoblasts; Clone20 osteoblast Shn3 3'UTR firefly luciferase, 24 h; inhibition, % at 12.5 µM; actives 0.52% (n = 360,000); AID 588674;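 active means mean inhibition of at least 75% with every replicate also reaching 75%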;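 further: 0% = median of neutral control wells and 100% = pilot-screen positive control compound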
CF NFkB inh = blocks PAF-induced NF-kB reporter in cystic fibrosis cells | KKLEB NF-kB-GFP reporter, GFP fluorescence overnight | inhibition, % at 5 µM | actives 0.86% (n = 360,000) | AID 588850;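 active means at least 50% inhibition at 5 µM, scaled per plate between neutral and stimulator controls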;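 further: PAF is a Pseudomonas aeruginosa culture filtrate used as stimulus; plate controls were PAF-stimulated DMSO wells for no effect and unstimulated DMSO wells for full effect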
An asterisk follows results filed as active; ? = inconclusive; / = not tested or not shown. This is a sample that favours compounds with a hit; in the whole collection about 2.8% have one here.

SMILES	Peg3 promoter	KKLEB cytotox	MITF TRPM1 inh	HIF-2a inh	Shn3 3UTR inh	CF NFkB inh
CCOC(=O)C1=C(COC(=O)/C=C/c2ccco2)NC(=O)NC1C (configuration not stated)	-8.4	-8.3	1.7	-13.5	-0.3	30.7
Cc1ccc(S(=O)(=O)/N=C2\C=C(Nc3cccc(C(=O)O)c3)C(=O)c3ccccc32)cc1	-221.4	-33.1	2.6	-2.6	-26.8	98.2*
CCOC(=O)c1cc2c(N)c(C(=O)c3cc(C#N)c(SC)nc3C)sc2nc1C	28.2	-63.7*	9.0	-4.1	17.7	48.5
Cc1ccccc1CN1[C@@H](Cc2ccccc2)COCCS1(=O)=O	-1.2	-11.1	-7.3	15.6	8.9	20.4
Cc1cccc(NC(=O)C2CCN(S(=O)(=O)c3cccc4nsnc34)CC2)n1	14.8	-1.4	3.8	15.8	-2.4	-7.2
O=C(CN(c1cccc(C(F)(F)F)c1)S(=O)(=O)c1ccc(Cl)c([N+](=O)[O-])c1)NCc1ccccc1	11.6	-7.0	12.3	10.8	22.3	-23.3
O=C(CCCl)Nc1nc2c(s1)CCc1ccccc1-2	54.5*	-38.2	29.1	-34.0	57.7	-8.2
CC(C)(C)OC(=O)CNC(=O)c1nc[nH]c1C(=O)NCc1ccc(CNC(=O)OC(C)(C)C)cc1	22.6	-3.7	5.5	15.2	52.7	7.0
O=C(N/N=C/c1cccs1)C(=O)Nc1cccc(Cl)c1	-70.8	4.0	-9.2	-105.3	-6.6	-13.6
CC1(C2CC2)NC(=O)N(CC(=O)Nc2ccccc2F)C1=O (configuration not stated)	-10.0	11.1	18.3	-15.9	4.0	-9.8
COc1ccc(NC(=O)CSc2ncccc2C(=O)OC(C)C)cc1OC	-15.7	5.0	30.1	-17.5	86.5*	5.9
CC(C)(C)OC(=O)[C@H](Cc1ccccc1)NC(=O)c1nc[nH]c1C(=O)N1CCNCC1	-9.1	7.7	5.8	5.1	8.9	-22.1
O=C(Nc1nc2ccccc2n1Cc1ccccc1)c1ccc(COc2ccccc2[N+](=O)[O-])o1	28.1	-68.1*	24.0	6.6	32.5	45.7
Cc1cc(C)nc(/N=C(\N)Nc2ccc(-c3ccccc3)cc2)n1	44.7	-3.9	-3.3	-43.8	91.9*	1.7
O=C(COC(=O)c1c(F)cccc1Cl)NC(=O)Nc1ccc2c(c1)OCCO2	-138.2	10.9	-21.4	-149.7	-10.8	21.3
CCc1c(C)sc(NC(=O)c2cc(-c3cc(OC)ccc3OC)on2)c1C#N	11.7	-70.0*	-7.8	16.4	-2.5	39.9
CC(C)(C)C(=O)NC(=S)NNC(=O)c1ccc(-c2ccccc2)cc1	40.0	-17.7	?	-12.4	94.5*	55.7*
CCC(C)C(N)C(=O)N1CCCC1C(=O)NC(C(=O)O)C(C)CC (configuration not stated)	10.0	-6.5	-2.0	7.6	-25.6	-4.0
Cc1cc(C)c(S(=O)(=O)/N=C2\C=C(Nc3ccc(C(=O)O)cc3)C(=O)c3ccccc32)c(C)c1	103.3*	-63.3*	77.8*	-14.0	74.4	91.1*
COc1ccc(/C=N/NC(=O)c2cccc(NC(C)=O)c2)c(OC)c1	14.3	-6.0	11.0	0.1	-3.4	1.8
COc1ccc(Cc2c(-c3ccc(OC)c(OC)c3)nc3ccc(C)cn23)c(C)c1	4.3	-18.7	/	-8.6	6.7	10.9
O=[N+]([O-])c1cc([N+](=O)[O-])c2cc3ccccc3nc2c1	92.3*	-1.7	53.5	14.9	71.4	84.2*
O=c1[nH]cnc2c1nnn2C1OC(CO)C(O)C1O (configuration not stated)	35.0	-6.7	/	-10.1	-38.7	5.8
O=C1CC2(CCN(C(=O)C(=O)c3c[nH]c4ccccc34)CC2)Oc2ccccc21	-17.8	-100.0*	-4.1	5.1	-3.5	84.4*
CC1=CC(=O)c2ccccc2C1=O	17.0	-16.0	42.7	5.7	3.4	61.8*
O=C1C(Cl)=C(NCc2ccco2)C(=O)c2ccccc21	-49.5	0.5	94.2*	-7.7	-5.3	73.5*
CN(C)CCCN(C(=O)COc1ccc(Cl)cc1)c1nc2cc3c(cc2s1)OCO3	64.4*	-11.1	19.3	-0.3	11.4	-14.1
COC(=O)c1ccc2c(c1O)C(=O)c1ccccc1C2=O	-133.6	11.3	97.1*	-152.8	-21.6	46.5

Screening data (PubChem)
